Reference: PubChem BioAssay AID1159580 (chemical genetic matrix, 2015)
Out of some 5,500 compounds screened, about 2,000 (36%) were called active. Roughly 18% stayed inconclusive and do not appear here. Cut-off read from the data, not from the text of the source: active = normalized growth mostly below about 0.91 (no sharp cut-off); inconclusive = no clear call, values can overlap the other calls; inactive = mostly above about 0.92. This is one part of the list.

Test: chemical genetic growth profiling, strain panel (AID 1159580);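 note: tested at 20 µM; growth read once vehicle control cultures reached saturation at 30 °C; 1 = growth at the plate median or of vehicle wells; lower values mean less growth of the strain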
Details: S. cerevisiae deletion strains, growth OD
[1] = locus YHR030C, strain SLT2, active compounds read low
[2] = locus YHR079C, strain IRE1, active compounds read low
[3] = locus YJL095W, strain BCK1, active compounds read low
[4] = locus YJR066W, strain TOR1, active compounds read low
[5] = locus YLR113W, strain HOG1, active compounds read low
[6] = locus YNL183C, strain NPR1, active compounds read low
[7] = locus YOR231W, strain MKK1, active compounds read low
[8] = locus YPL256C, strain CLN2, active compounds read low

Measured: normalized growth

COc1ccc(-c2oc3ccccc3c(=O)c2OC)cc1
inactive: [1] 0.882 | [2] 0.897 | [3] 0.909 | [4] 0.829 | [5] 0.934 | [6] 0.836 | [7] 0.901 | [8] 0.894

COc1ccc(-c2oc3cc(OC)c(OC)c(OC)c3c(=O)c2OC)cc1OC
inactive: locus YAL021C, strain ccr4, active compounds read low 0.98 | locus YAL026C, strain drs2, active compounds read low 0.957 | locus YAL030W, strain snc1, active compounds read low 0.979 | locus YBL061C, strain skt5, active compounds read low 0.998 | locus YBR009C, strain hhf1, active compounds read low 0.966 | locus YBR023C, strain chs3, active compounds read low 0.986 | locus YBR171W, strain sec66, active compounds read low 0.972 | locus YBR231C, strain swc5, active compounds read low 0.968 | locus YBR279W, strain paf1, active compounds read low 0.983 | locus YCL011C, strain gbp2, active compounds read low 0.972 | locus YCL016C, strain dcc1, active compounds read low 1 | locus YCL061C, strain MRC1, active compounds read low 0.993 | locus YCL069W, strain vba3, active compounds read low 0.977 | locus YCR088W, strain abp1, active compounds read low 0.976 | locus YDL005C, strain med2, active compounds read low 0.981 | locus YDL040C, strain nat1, active compounds read low 0.982 | locus YDR001C, strain nth1, active compounds read low 0.978 | locus YDR069C, strain doa4, active compounds read low 0.972 | locus YDR137W, strain rgp1, active compounds read low 0.966 | locus YDR159W, strain sac3, active compounds read low 0.966 | locus YDR195W, strain ref2 0.982 | locus YDR297W, strain sur2, active compounds read low 0.984 | locus YDR334W, strain swr1, active compounds read low 0.97 | locus YDR335W, strain msn5, active compounds read low 0.982 | locus YDR392W, strain spt3, active compounds read low 0.767 | locus YEL003W, strain gim4, active compounds read low 0.973 | locus YEL037C, strain rad23, active compounds read low 0.956 | locus YEL061C, strain CIN8 (second series), active compounds read low 0.971 | locus YER015W, strain faa2, active compounds read low 0.99 | locus YER016W, strain bim1, active compounds read low 0.986 | locus YER111C, strain swi4, active compounds read low 0.976 | locus YER155C, strain BEM2 (second series), active compounds read low 0.932 | locus YFR010W, strain ubp6, active compounds read low 0.96 | locus YGL167C, strain pmr1, active compounds read low 0.983 | locus YGL173C, strain kem1, active compounds read low 0.996 | locus YGL227W, strain vid30, active compounds read low 0.976 | locus YGL240W, strain doc1, active compounds read low 0.973 | locus YGL253W, strain hxk2, active compounds read low 0.92 | locus YHR013C, strain ard1, active compounds read low 0.956 | locus YHR027C, strain rpn1, active compounds read low 1 | [1] 1.03 | [2] 1.01 | locus YHR142W, strain chs7, active compounds read low 0.933 | locus YJL092W, strain hpr5, active compounds read low 0.966 | locus YJL095W, strain BCK1 (second series), active compounds read low 0.987 | [3] 0.972 | locus YJL115W, strain asf1, active compounds read low 0.986 | locus YJL129C, strain trk1, active compounds read low 0.979 | locus YJL154C, strain vps35, active compounds read low 0.974 | locus YJL164C, strain tpk1, active compounds read low 0.974 | locus YJL166W, strain qcr8, active compounds read low 0.978 | locus YJL187C, strain SWE1, active compounds read low 0.981 | [4] 1 | locus YKL160W, strain elf1, active compounds read low 0.998 | locus YKR026C, strain gcn3, active compounds read low 0.976 | locus YKR091W, strain srl3, active compounds read low 0.985 | locus YLL001W, strain dnm1, active compounds read low 1 | locus YLL026W, active compounds read low 0.989 | locus YLL041C, strain sdh2, active compounds read low 0.977 | locus YLR027C, strain aat2, active compounds read low 0.986 | [5] 0.902 | locus YLR221C, strain rsa3, active compounds read low 1.01 | locus YLR258W, strain gsy2, active compounds read low 0.994 | locus YLR262C, strain YPT6 (second series), active compounds read low 0.95 | locus YLR320W, strain mms22, active compounds read low 0.99 | locus YLR342W, strain FKS1, active compounds read low 0.959 | locus YLR357W, strain rsc2, active compounds read low 0.96 | locus YLR370C, strain arc18, active compounds read low 0.986 | locus YLR384C, strain iki3, active compounds read low 0.996 | locus YML120C, strain ndi1, active compounds read low 0.97 | locus YMR058W, strain fet3, active compounds read low 0.971 | locus YMR125W, strain sto1, active compounds read low 0.964 | locus YMR129W, active compounds read low 0.976 | locus YMR205C, strain PFK2, active compounds read low 0.997 | locus YMR231W, strain pep5, active compounds read low 0.992 | locus YNL071W, strain lat1, active compounds read low 0.969 | [6] 0.956 | locus YNL209W, strain ssb2, active compounds read low 0.993 | locus YNL248C, strain rpa49, active compounds read low 0.967 | locus YNL322C, strain KRE1 (second series), active compounds read low 0.989 | locus YNR049C, strain mso1, active compounds read low 0.982 | locus YOR001W, strain rrp6, active compounds read low 0.938 | locus YOR070C, strain gyp1, active compounds read low 0.983 | locus YOR080W, strain dia2, active compounds read low 0.987 | locus YOR083W, strain WHI5, active compounds read low 0.998 | locus YOR106W, strain vam3, active compounds read low 0.991 | [7] 1.02 | locus YOR265W, strain rbl2, active compounds read low 0.987 | locus YOR270C, strain vph1, active compounds read low 0.863 | locus YOR290C, strain snf2, active compounds read low 0.953 | locus YPL051W, strain arl3, active compounds read low 1 | locus YPL078C, strain atp4, active compounds read low 0.977 | locus YPL106C, strain sse1, active compounds read low 0.969 | locus YPL240C, strain hsp82, active compounds read low 0.995 | [8] 1
